MenB inh = Mtb MenB enzyme inhibition. inhibition, % (no concentration beside the values). 100,000 tested, 0.43% active. P9WNP5. MenB enzyme assay, absorbance read-out; in the data active means inhibition above about 21%, passing the limit was not always enough
PV pol inh = poliovirus RNA polymerase inhibition. % elongation, % (compound at 16.7 µg/mL). P03300. 150,000 tested, 0.66% active. poliovirus polymerase elongation, fluorescence polarization; stronger effect = lower value. AID 588519; in the data active means % elongation below about 90%
Target sequence (P03300 1749-2209 limits assumed): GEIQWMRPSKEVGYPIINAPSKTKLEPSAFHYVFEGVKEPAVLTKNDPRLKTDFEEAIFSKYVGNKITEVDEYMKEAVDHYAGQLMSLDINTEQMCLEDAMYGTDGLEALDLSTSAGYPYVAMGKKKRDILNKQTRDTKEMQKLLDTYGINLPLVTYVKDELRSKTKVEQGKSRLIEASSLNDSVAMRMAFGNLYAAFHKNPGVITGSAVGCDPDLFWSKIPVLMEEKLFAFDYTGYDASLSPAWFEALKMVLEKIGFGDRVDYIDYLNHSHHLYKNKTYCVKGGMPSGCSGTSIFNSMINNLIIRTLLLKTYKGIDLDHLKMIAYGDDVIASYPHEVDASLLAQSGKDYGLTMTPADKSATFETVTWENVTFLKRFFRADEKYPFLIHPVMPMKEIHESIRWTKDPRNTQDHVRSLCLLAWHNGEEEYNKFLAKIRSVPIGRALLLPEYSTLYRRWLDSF
MbtI inh = MbtI salicylate synthase inhibition. 100,000 tested, 0.89% active. purified MbtI enzyme, fluorescence intensity read-out. P9WFX0. inhibition, % (no concentration beside the values). AID 493033; in the data active means inhibition mostly above about 56%, no sharp cut-off; inactive means mostly below about 77%
Numbers without * were called inactive; i = inactive; . = no result shown. A selection: hits, their analogues and other compounds. The true share with any hit is near 1.4%.

SMILES | MenB inh | PV pol inh | MbtI inh
O=C(Nc1nnc(C(F)(F)F)s1)c1ccccc1 | -34 | 100 | 92*
Cc1ccc2nc(C(C)O)[nH]c2c1 (stereo not drawn) | -2 | 97 | -5
C=CCNC(=S)N1CCC(C(=O)c2ccc(C)cc2)CC1 | -16 | 101 | 2
Cc1ccc(S(=O)(=O)Nc2c(C#N)c3nc4ccccc4nc3n2Cc2ccccc2)cc1 | -33 | 73* | -22
C=CCn1c(C2COc3ccccc3O2)n[nH]c1=S (stereo not drawn) | -22 | 100 | 98*
CCCCS(=O)(=O)Nc1ccc(C)cn1 | 0 | 83* | 101
Cc1cc(C)c(C(=O)O)c(=O)[nH]1 | -7 | 106 | 12
CCOC(=O)CC(C)=Nc1cnn(-c2ccccc2)c1 | -22 | 100 | -16
CCOc1ccc(C2=C(C(C)=O)Sc3nnc(C)n3N2C(C)=O)cc1 | . | 79* | .
COc1ccc(CSc2cccc3cccnc23)cc1 | . | 105 | 33
O=c1[nH]c(C2CCCN(S(=O)(=O)c3cccc(Cl)c3)C2)nc2c1nnn2Cc1ccc(Cl)cc1 (stereo not drawn) | 6 | 102 | -10
O=C(O)Cc1n[nH]c(=O)c2ccccc12 | 37* | 101 | -9
COc1ccc(-c2csc(C)n2)cc1OC | . | 101 | 5
CCc1ccc(C(=S)N2CCOCC2)cc1 | 0 | 100 | 26
Fc1ccc2nc(NCc3ccccc3)sc2c1 | -2 | 84* | 61
CCOC(=O)CCn1cc(/C=C(\C#N)C(N)=S)c(-c2ccccc2)n1 | -53 | 89* | 51
O=c1[nH]c(NCCO)nc2ccccc12 | -13 | 105 | 91
COCc1[nH]c(=S)[nH]c(=O)c1Cc1c(F)cccc1Cl | -28 | 105 | 26
COc1ccc(OCC(O)CN(Cc2ccccc2)Cc2ccccc2)cc1 (stereo not drawn) | -11 | 100 | 5
O=c1[nH]cnc2sc3c(c12)CCSC3 | -15 | 98 | -4
O=C(CNc1ccc(Cl)cc1)NCC1CCCO1 (stereo not drawn) | . | 103 | -6
C=CCn1c(NS(=O)(=O)c2ccccc2)c(C#N)c2nc3ccccc3nc21 | -54 | 201 | 3
O=C(O)c1cccnc1SCC(=O)N1c2ccccc2CCc2ccccc21 | -21 | 104 | 19
Cn1ccnc1P(=O)(O)c1ccccc1 | -2 | 88* | 6
C=Cc1ccc(Cn2c(C(=O)OC)cc3occc32)cc1 | -29 | 104 | 3
SMILES | MenB inh | PV pol inh | MbtI inh
O=C(O)Cn1cc(C=C2C(=O)NC(=O)NC2=O)c2ccccc21 | -249 | 111 | .
CCN1/C(=C/c2scc[n+]2C)C=C(C)c2cc(OC)c3ccccc3c21 | 2 | 56* | 2
CCc1nn(CC(=O)NCCCN(CC)CC)c(=O)c2cc3occc3n12 | . | 107 | .
CCOc1ccc(CC(=O)NCCn2c(C)cc3ccccc32)cc1 | -18 | 96 | 14
Cc1ccc(NS(=O)(=O)c2ccc3oc(=O)c4ncn(C)c4c3c2)cc1 | -5 | 101 | 4
COc1cc2c(cc1OC)CN(C(=O)CCOc1ccccc1OC)CC2 | -13 | 105 | -11
Cc1cc(=O)[nH]c(SCc2cc(=O)n3nc(SCC(C)C)sc3n2)n1 | -3 | 100 | 10
O=C(CSc1cccc[n+]1[O-])NCC1CCCCC1 | -8 | 105 | -2
NC1=NN=C(c2ccccc2)CS1 | -57 | 97 | 65*
COc1ccc(NC(=O)COC(=O)c2cc(=O)c3ccccc3o2)cc1 | 3 | 108 | -9
Cc1cc(F)c(F)c(C(=O)N2CCCCCC2)c1Cl | 34* | 103 | 2
CCOC(=O)CSc1n[nH]c(=S)s1 | -21 | 101 | 90*
Cc1cc(C)c(CO)c(C)c1CO | -26 | 102 | 4
Cc1ccn2c(NC(=O)CN3CSCC3=O)c(-c3ccccc3)nc2c1 | -2 | 105 | 5
CCOC(=O)c1oc2ccc(Br)cc2c1N | -50 | 101 | i
CCOc1ccccc1C(=O)NCC(=O)O | . | 102 | 1
O=C1C=CC(=O)C(Nc2ccccc2)=C1 | . | 100 | 99*
NC(=S)N(c1ccccc1)c1ccccc1 | 32* | 101 | 5
O=C(Nc1ccccc1)Nc1ccc2c(c1)OCO2 | 9 | 104 | 6
CC(NC(=O)COc1ccc(Cl)cc1)C(=O)O (stereo not drawn) | 2 | 98 | -11
O=C(NC1(C(F)(F)F)Oc2ccc(Cl)cc2O1)N1CCCCC1 (stereo not drawn) | . | . | 40
O=C(CCn1c(=O)oc2ccccc21)Sc1ccc(Cl)cc1Cl | 2 | 87* | 70*
Cc1ccc(CSc2nc(N)cc(N)n2)cc1 | 36* | 101 | 4
COC(=O)c1c(NC(=O)CCCOc2cccc(C)c2)sc2c1C(C(=O)OC)CC2 (stereo not drawn) | . | 81* | .
CC1=C(C)C(=O)C(NCc2ccco2)=CC1=O | -120 | 74* | 8
SMILES | MenB inh | PV pol inh | MbtI inh
OCCN1CCN(C(=S)/N=C(/Nc2ccccc2)c2ccccc2)CC1 | -30 | 106 | 5
CCOC(=O)c1c(-c2cccs2)csc1NC(=O)C1CC=CCC1C(=O)O (stereo not drawn) | 14 | 102 | 6
O=C(NCCN1CCOCC1)c1cc2ccc3cccnc3c2[nH]1 | -21 | 100 | -16
O=C(Cn1cc(CO)c2ccccc21)Nc1ccc(F)cc1 | 14 | 100 | -7
COc1ccc(/C=N/NC(=S)Nc2c(C)n(C)n(-c3ccccc3)c2=O)cc1OC | -12 | 100 | 27
CN(C)C=NC(=S)c1sccc1CSc1ccc(Cl)cc1 | -26 | 106 | 74*
CCCOc1ccccc1O | -20 | 103 | -1
COc1ccc(/C=C2/N=C(N3CCOCC3)SC2=O)cc1OC | -91 | 100 | 0
C/C(=N\NC(=O)CN1C(=O)c2cccc3cccc1c23)C(C)(C)C | -7 | 101 | 6
S=c1[nH]nc(Nc2ccccc2)n1-c1ccccc1 | -21 | 97 | 58*
CCOC(=O)CC1=Nn2c(nnc2C2CCCCC2)SC1 | -16 | 105 | 3
O=C(Oc1ccc2c(c1)OCO2)C12CC3CC(CC(C3)C1)C2 | -3 | 102 | -7
COc1cc(C(=O)NC(C(C)C)C(C)C)cc(OC)c1OC | 6 | 101 | -13
Cc1cc(C)c(C)c(S(=O)O)c1C | -36 | 83* | 3
C=CCn1c(SCCN2CCCCC2)nnc1C1CCCCC1 | 8 | 101 | 14
CN(CCNC(=O)c1cc(=O)[nH]c2ccc(S(=O)(=O)N3CCCCC3)cc12)Cc1ccccc1 | 9 | 99 | -10
C=CCn1c(Cc2ccc(OC)c(Cl)c2)n[nH]c1=S | -20 | 103 | 91*
O=C1c2cccnc2C(=O)N1Cc1ccc(S(=O)(=O)N2CCCN(Cc3ccc(F)cc3)C2)cc1 | -7 | 105 | -7
FC(F)(F)c1ccccc1CN1CCN(CC2CC3C=CC2C3)CC1 (stereo not drawn) | -2 | 48* | .
COc1ccc(C(=O)CCC(=O)O)c(OC)c1 | -4 | 101 | 13
FC(F)(F)c1cccc(Nc2nc3nonc3nc2Nc2ccc(Cl)cc2)c1 | . | 114 | .
NCC1Cc2ccccc2O1 (stereo not drawn) | -26 | 101 | -6
